HCMV antiviral = inhibitors of human cytomegalovirus; HFF cells, HCMV-luciferase reporter, 72 h; stronger effect = lower value; activity change, negative = inhibition, % at 57.5 µM; hit rate 4.5% among 410,000; AID 1259415; in the data active = activity change below about -60%; inconclusive = no clear call, values can overlap the other calls; inactive = above about -39%
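Luciferase read-out from HCMV-luciferase-infected HFFs (MOI 1 PFU/cell) 72 h post infection at 37C; compounds added after 16 h cell attachment; activity normalized between buffer-only basal and Salinomycin (10uM) inhibitor controls.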
AmpC detergent = blocks E. coli AmpC beta-lactamase in detergent assay; hit rate 0.041% among 370,000; AmpC hydrolysis of nitrocefin, absorbance 480 nm, 0.01% Triton; Potency, µM (top dose mostly 114 µM), for the others: at the top dose activity change, negative = inhibition, actives largely listed as inhibitors; AID 485294; P00811;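 also: potency is read from the fitted curve at half-maximal effect; 0% = no-compound wells and -100% = no-enzyme wells; nearly all actives have a fitted effect of over 25% in size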
Target sequence (P00811 whole entry, looked up): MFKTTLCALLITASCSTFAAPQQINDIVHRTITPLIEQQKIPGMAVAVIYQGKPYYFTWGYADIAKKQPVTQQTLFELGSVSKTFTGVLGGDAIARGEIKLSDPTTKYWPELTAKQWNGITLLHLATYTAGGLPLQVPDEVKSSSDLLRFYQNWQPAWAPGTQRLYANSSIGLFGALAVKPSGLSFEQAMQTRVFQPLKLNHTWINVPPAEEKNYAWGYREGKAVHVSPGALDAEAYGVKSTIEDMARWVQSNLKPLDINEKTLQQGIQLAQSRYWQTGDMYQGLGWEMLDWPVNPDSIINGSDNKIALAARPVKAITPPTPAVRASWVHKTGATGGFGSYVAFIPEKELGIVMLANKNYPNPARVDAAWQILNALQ
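AmpC (5.3 nM in the dispensed reagent) in 20 mM phosphate pH 7.0 with 0.01% (detergent screen) or 0.0001% Triton X-100 was preincubated with compounds for 15 min at room temperature. Nitrocefin was then added from an 800 uM solution, and hydrolysis was followed at 480 nm.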
FMDV antiviral = foot and mouth disease virus antiviral activity; AID 1159524; FMDV antiviral cell-based qHTS; Potency, µM (doses to about 57.9 µM), for the others: at the highest dose activity change, negative = inhibition, most hits filed as inhibitors; hit rate 1.2% among 410,000; calls by dose curve; tested in HEK293T cells; also: read-out not given here; potency is read from the fitted curve at half-maximal effect; nearly all actives have a fitted effect of over 45% in size
HCV inh = HCV inhibition. AID 651820. Potency, µM (series often up to 41.8 µM), for inactives: top-dose activity change, negative = inhibition, most hits filed as inhibitors. hit rate 3.4% among 340,000. Huh7.5.1 HCVcc-Cre infection, luciferase reporter, 44 h; also: potency is read from the fitted curve at half-maximal effect
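Infectious HCV cell culture screen: compound-treated cells (1,000/well, pre-plated 4 h) are infected with HCVcc-Cre at roughly 0.5 moi and grown 44 h. Infection is quantified by luciferase signal after 15 min substrate incubation at room temperature.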
AmpC no deterg = blocks E. coli AmpC beta-lactamase in detergent-free assay. Potency, µM (doses to about 57.1 µM), for the others: at the highest dose activity change, negative = inhibition, most hits filed as inhibitors. P00811. AID 485341. hit rate 0.52% among 330,000. AmpC nitrocefin hydrolysis, absorbance 480 nm, 0.0001% Triton;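 also: potency is read from the fitted curve at half-maximal effect; plate controls were no compound for no effect and no enzyme for full effect; nearly all actives have a fitted effect of over 20% in size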
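AmpC (5.3 nM in the dispensed reagent) in 20 mM phosphate pH 7.0 with 0.01% (detergent screen) or 0.0001% Triton X-100 was preincubated with compounds for 15 min at room temperature. Nitrocefin was then added from an 800 uM solution, and hydrolysis was followed at 480 nm.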
Numbers without * were called inactive; ? = inconclusive; nt = no result given; [ ] = remark or other dose. An excerpt weighted towards active compounds, which were near 7.3% of everything screened. Unless noted, calls follow the shape of the dose curve; as a rule, active = well fitted curve in the direction sought with a large enough effect; inconclusive = small, poorly fitted or top-dose-only effect, or another doubt; inactive = no such curve, though single readings can be large; an effect the other way counts as inactive or inconclusive. Unless noted, % is scaled to controls: 0 for no effect and ±100 for the full control effect.

SMILES | HCMV antiviral | AmpC detergent | FMDV antiviral | HCV inh | AmpC no deterg
CCOC(=O)C1CCN(Cc2cccc(OCc3ccccc3)c2)CC1 | -1 | ? | -12% | 2% | 50%
Cc1ccc(C(=O)c2ccccc2C(=O)OCC(=O)NCCc2ccccc2)cc1 | -67* | ? | 0% | -28% | 14%
CN(C)c1ccc(CC2C(=O)Nc3ccccc32)cc1 (centres undefined) | -63* | 0% | 50% | 5% | -16%
Cc1cccc(C(=O)Nc2ccc3c(c2)nc(C)n3C)c1 | -102* | -6% | -19% | 20% | -11%
CCCCn1c(=N)n(CC(=O)c2ccc([N+](=O)[O-])cc2)c2ccccc21 | -104* | -10% | nt | nt | -11%
O=c1/c(=C\c2cc([N+](=O)[O-])cc([N+](=O)[O-])c2O)sc2nc3ccccc3n12 | nt | ? | 6% | -12% | -46%
CCc1ccc(Sc2cc(C(=O)NCc3cccc(OC)c3)c3ccccc3n2)cc1 | ? | 10% | -21% | nt | nt
Cc1ccc(-n2c(=O)c3c(c4cc(C)ccc4n3C)n(CC(=O)NCc3ccccc3Cl)c2=O)cc1 | 13 | 9% | -5% | nt | nt
CC(=O)Nc1ccc(OCc2cccc3ccccc23)cc1 | -79* | 10% | 0% | -13% | 92%
CCCCCCN1C[C@@H](n2cc(COC(=O)c3ccccc3)nn2)[C@H](O)C[C@@H]1c1ccccc1 | -103* | nt | -22% | nt | nt
Nc1ccc2nc(-c3ccccc3)[nH]c2c1 | 152 | 1% | 31% | ? | -19%
O=C(Nc1cc(Cl)ccc1-n1cncn1)c1ccc([N+](=O)[O-])s1 | nt | 2% | -16% | 7.9µM* | -19%
CC1=C(C(=O)N2CCOCC2)CC(CC(=O)NCCCCc2ccccc2)C(=O)N1Cc1ccc(C(C)(C)C)cc1 (centres undefined) | 1 | nt | ? | nt | nt
CCCCc1nc2cc(C(=O)N3CCCCC3C(=O)OC)ccc2o1 (centres undefined) | 41 | ? | 14% | 16% | 28%
O=c1[nH]c(C2CCN(S(=O)(=O)c3ccc4c(c3)OCCO4)CC2)nc2c1nnn2Cc1ccc(F)cc1 | ? | -4% | 4% | -20% | 1%
COc1ccc(/C=N/NC(=O)c2cc(-c3ccccc3)nc3ccccc23)cc1O | -15 | 4% | -13% | -13% | -45%
O=C(Nc1ccc(F)cc1)c1csc(C(O)Cc2ccccc2)n1 (centres undefined) | 50 | nt | nt | nt | nt
O=C(O)c1cccc(NC(=S)NC(=O)c2ccc3ccccc3c2)c1 | 39 | 1% | 14µM* | 14% | -32%
C=CC[C@@H](CC(=O)N(CCO)Cc1ccccc1)C(=O)NC[C@@H](OC(=O)[C@@H](CC=C)CC(=O)OC(C)(C)C)c1ccccc1 | -9 | nt | ? | 10µM* | 264%
COc1ccc(C(=O)O)cc1S(=O)(=O)N1CCCc2ccccc21 | 54 | -1% | 3% | 15% | -13%
CCc1nc2ccc(C(=O)N3CCN(c4cc(C)ccc4C)CC3)cc2nc1CC | -33 | -5% | -25% | ? | 165%
COc1ccc(N2CCN(Cc3cc(=O)oc4cc(-c5ccccc5)c(O)cc34)CC2)cc1 | -80* | -16% | 0% | -10% | -29%
COc1ccc(N2CCN(C(=O)CSc3nnc(-c4cc5ccccc5cc4O)n3C)CC2)cc1 | -67* | -9% | 25µM* | ? | 10%
CCOc1cc2c3c(c1)C1(Nc4ccccc4S1)C(=O)N3C(C)(C)CC2C (centres undefined) | 35 | -5% | -13% | ? | -25%
C[C@@H](OC(=O)N(C)Cc1ccccc1)[C@H]1O[C@]2(C)CCCC[C@H]1O2 | -38 | 5% | 13% | 8% | 17%
SMILES | HCMV antiviral | AmpC detergent | FMDV antiviral | HCV inh | AmpC no deterg
N#Cc1cn(CC(=O)NCCc2c[nH]c3ccccc23)c2ccccc12 | 11 | -7% | -23% | -8% | -30%
Cc1[nH]ccc2cc3nc4ccccc4c3cc12 | -72* | nt | -20% | nt | nt
COc1ccc(C(=O)N2CCCC(CCC(=O)NCc3ccccc3F)C2)c(OC)n1 (centres undefined) | -2 | -11% | 3% | -7% | 26%
C=CCn1c(SCC(=O)Nc2ccccc2OC)nnc1-c1ccccn1 | 18 | 2% | ? | 7.9µM* | 3%
O=C(CN1CCOCC1)N/N=C/c1c(O)ccc2ccccc12 | 48 | -12% | -5% | ? | -1%
COc1ccc(C(=O)NCCS(=O)(=O)NCc2ccc3c(c2)OCO3)cc1 | -14 | ? | 0% | 13% | -38%
C=CCN(CC=C)c1ncnc2[nH]ncc12 | -86* | nt | 14% | -5% | nt
Cc1nn(Cc2ccc(Cl)c(Cl)c2)c(C)c1NC(=O)c1cc(CC(C)C)on1 | -31 | ? | ? | 11µM* | 79%
COc1ccc(-n2c(=S)[nH]c3ccccc3c2=S)cc1 | -64* | -6% | 33% | -1% | -31%
Cc1ccc(OCCC(=O)OCC(=O)NCCc2ccc(Cl)cc2)cc1 | -26 | ? | -22% | 4% | 60%
COc1ccc(C2C(C#N)=C(N)N(N(C)C)C3=C2C(=O)CC(C)(C)C3)cc1OC (centres undefined) | 2 | 2% | 0% | 13% | -7%
O=C(Nc1cccc(-c2nc3ncccc3o2)c1)c1ccc(-c2cccc(Cl)c2Cl)o1 | -92* | 1% | 11µM* | nt | nt
Cn1c2ccccc2c2nnc(SCC(=O)NC3CC3)nc21 | -17 | ? | 4% | 12% | -4%
O=[N+]([O-])c1cc([N+](=O)[O-])c2cccnc2c1Oc1ccccc1O | -28 | -6% | 16µM* | ? | -15%
O=C(Nc1cc(-c2ccccc2)nn1-c1c(Cl)cccc1Cl)c1ccc(F)cc1 | 3 | nt | -15% | ? | -33%
O=S(=O)(c1ccc(OC(F)(F)F)cc1)N1CCC(c2nnnn2-c2ccc(F)cc2)CC1 | -73* | -4% | -14% | nt | nt
Cc1cc(C)cc(NC2=CC(c3cccc(F)c3)N(c3cc(C)cc(C)c3)C2=O)c1 (centres undefined) | -7 | -4% | 0% | nt | nt
CCOc1ccc(CCNC(=O)C2CCCN(c3ncnc4c3nc3n4CCCCC3)C2)cc1 (centres undefined) | 26 | 1% | -24% | ? | 138%
Cc1cccc(NS(=O)(=O)c2ccc(-c3cnc(C4CC4)o3)cc2)c1C | ? | -1% | -30% | ? | 1%
CCc1ccc(NC(=O)c2nc3nc(C)cc(C(F)F)n3n2)cc1 | 12 | 4% | 24% | nt | nt
COc1ccc(NC(=O)c2nc(C)n(-c3ccc([N+](=O)[O-])cc3)n2)cc1 | 20 | 9% | 19% | 3% | -14%
Cc1cccc(N2CCN(C(=O)CCC(=O)N3CC(C)Oc4ccc(C)cc43)CC2C)c1 (centres undefined) | -15 | -3% | 28µM* | ? | 2%

Source: PubChem
